Assay [1] can be described thus: qHTS Assay for Lipid Storage Modulators (AID 1519; calls by dose curve; on activity change, negative = inhibition: on the % scale 0 is the no-effect control and ±100 the full control effect). To be noted: Drosophila S3 cells, BODIPY lipid droplet/cell ratio, laser cytometry, cells loaded with oleic acid; for activity change, negative = inhibition: at 57.5 µM (top of the series). The essentials: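 Cells seeded at 5,000 per well were treated with compounds over a concentration series and loaded with oleic acid (400 uM, as added). Lipid droplet fluorescence (488 nm excitation, 500-530 nm channel) was read by laser-scanning cytometry and normalized to 20 uM Triacsin C.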

In assay [2] the target is DNA repair nuclease/redox regulator APEX1 (Homo sapiens) (UniProt P27695). Description: qHTS Validation Assay for Inhibitors of the Human Apurinic/apyrimidinic Endonuclease 1 (APE1) (AID 1705;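 further: TAMRA fluorescence gain over two minutes as APE1 cuts a quenched THF abasic duplex; on the % scale 0 is the no-effect control and ±100 the full control effect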). The note with it: purified APE1 endonuclease activity, fluorescence, titration; series mostly up to 57.1 µM. The essentials:
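Endonuclease activity of human APE1 is followed as dequenching when the enzyme incises a tetrahydrofuran abasic site in a short duplex labelled 5'-TAMRA/3'-BHQ-2 (50 nM final), after 15 min enzyme–compound preincubation at room temperature.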

The nature of assay [3]: Counterscreen for APE1 Inhibitors: Fluorescent Dye Displacement Validation Assay (AID 1707).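 Further: plate controls were ThO with dsDNA and no compound for no effect and ThO without dsDNA for full effect.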 The note with it: fluorescent dye displacement from DNA; series mostly up to 57.1 µM. The essentials: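 Counterscreen flags promiscuous DNA binders: compounds displacing ThO from duplex DNA (abasic THF site, 50 nM) reduce 540 nm emission (480 nm excitation). ThO 250 nM final; Tris-HCl pH 7.5 with NaCl, MgCl2 and Tween-20.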

Assay [4] can be described thus: qHTS for differential inhibitors of proliferation of Plasmodium falciparum line 7G8 (AID 1815).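 Further: parasite growth measured after three days of incubation.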 Further: potency means the concentration at half of the fitted maximal effect.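 On activity change, negative = inhibition: plate controls were vehicle wells for no effect and reference inhibitor wells for full effect.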 The note with it: Plasmodium falciparum 7G8 proliferation inhibition; series mostly up to 28.7 µM.
Assay [5] is described as follows: qHTS for differential inhibitors of proliferation of Plasmodium falciparum line GB4 (AID 1816).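 Further: parasite growth measured after 72 h incubation.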 Further: potency means the concentration at half of the fitted maximal effect.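 On activity change, negative = inhibition: 0% = vehicle DMSO and -100% = reference inhibitor.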 To be noted: Potency: Plasmodium falciparum GB4 proliferation inhibition; series mostly up to 28.7 µM.
A short description of assay [6]: qHTS for differential inhibitors of proliferation of Plasmodium falciparum line 3D7 (AID 1876). Further: potency means the concentration at half of the fitted maximal effect. The note with it: P. falciparum 3D7 proliferation inhibition; series mostly up to 28.7 µM.
The nature of assay [7]: qHTS for differential inhibitors of proliferation of Plasmodium falciparum line D10 (AID 1877).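 Further: parasites grown with compound for 72 h before DNA staining.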 Further: potency means the concentration at half of the fitted maximal effect.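 On activity change, negative = inhibition: plate controls were vehicle wells for no effect and reference inhibitor wells for full effect.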 To be noted: series mostly up to 28.7 µM.
Assay [8] in a line: qHTS for differential inhibitors of proliferation of Plasmodium falciparum line Dd2 (AID 1882). Further: nearly all actives have a fitted effect of over 65% in size. Further: potency means the concentration at half of the fitted maximal effect.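 On activity change, negative = inhibition: plate controls were DMSO vehicle for no effect and 0.29 µM artemisinin for full effect.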 The note with it: Potency: Plasmodium falciparum Dd2 proliferation inhibition; series mostly up to 28.7 µM. The procedure, abridged:
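SYBR Green DNA fluorescence (ex 485, em 535 nm) after overnight lysis quantifies parasite growth; compound exposure lasted 72 h at 37 C on infected red cells at 2.5% hematocrit, 0.3% parasitemia (final). Artemisinin 0.29 uM and vehicle wells define normalization.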

Assay [9] is described as follows: qHTS for differential inhibitors of proliferation of Plasmodium falciparum line W2 (AID 1883).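 Further: parasites grown with compound for 72 h before lysis and staining.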 Further: potency means the concentration at half of the fitted maximal effect.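 On activity change, negative = inhibition: 0% = vehicle wells and -100% = control inhibitor wells.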 To be noted: Potency: Plasmodium falciparum W2 proliferation inhibition; series mostly up to 28.7 µM.
The target in assay [10] is Endonuclease 4 (Escherichia coli (strain K12)) (UniProt P0A6C1). Description: Counterscreen for APE1 Inhibitors: qHTS Validation Assay for Inhibitors of Endonuclease IV (AID 1708). Further: on the % scale 0 is the no-effect control and ±100 the full control effect. The note with it: E. coli endonuclease IV, DNA cleavage fluorescence; series mostly up to 57.1 µM. The procedure, abridged: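 Incision of a double-stranded 50 nM TAMRA/BHQ-2 abasic substrate was followed kinetically (525/598 nm, reads every 60 s) after 15 min enzyme–compound preincubation with 2 nM EndoIV in pH 7.5 Tris buffer with MgCl2, DTT and Tween-20; concentration-response format.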

The mark [11] stands for this setting: measured here: cell count channel max response.
[12] abbreviates: measured here: lipid channel max response.

Values joined by “and” are separate entries in the source; they are usually repeats but may differ in a detail not shown here. Equal entries are not always repeated. Inconclusive results are not listed. Active and inactive are the calls of the source. Unless noted, the call rests on the fitted dose curve; in most records, active means well fitted curve in the direction sought with a large enough effect; inconclusive means small, poorly fitted or top-dose-only effect, or another doubt; inactive means no such curve, though single readings can be large; an effect the other way counts as inactive or inconclusive.

Sequence of DNA repair nuclease/redox regulator APEX1 (Homo sapiens) (P27695 whole entry, looked up): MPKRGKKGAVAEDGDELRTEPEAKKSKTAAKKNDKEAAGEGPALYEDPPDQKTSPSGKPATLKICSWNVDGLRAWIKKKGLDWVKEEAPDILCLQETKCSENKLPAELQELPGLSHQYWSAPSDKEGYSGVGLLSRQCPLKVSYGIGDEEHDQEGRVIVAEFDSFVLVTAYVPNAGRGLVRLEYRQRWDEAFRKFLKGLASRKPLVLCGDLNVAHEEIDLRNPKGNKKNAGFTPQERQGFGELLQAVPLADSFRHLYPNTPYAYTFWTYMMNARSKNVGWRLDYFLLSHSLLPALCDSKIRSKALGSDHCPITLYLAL

As to `CCCn1c(C)c(C(=O)c2ccc3ccccc3c2)c2ccccc21`, in assay [1], the activity change, negative = inhibition was -0.784% (inactive). The max response in [1] (setting [11]) came out at 17.8%; in [1] (setting [12]), 16.6%. The Potency result in [2], in assay [3] and in assay [8] was “inactive” throughout. Further, the Potency in [4] was 7.94 µM (active); in [5] it was 10 µM (active); in assay [6], 10 µM (active); in assay [7], 14.1 µM (active); in [9], 10 µM (active).

In the case of `CC(C)CC(NP(=O)(O)O[C@@H]1O[C@@H](C)[C@H](O)[C@@H](O)[C@H]1O)C(=O)NC(Cc1c[nH]c2ccccc12)C(=O)O` (stereo partly specified), the activity change, negative = inhibition in assay [1] was 3.22% (inactive). In addition, the max response in assay [1] (setting [11]) was 23.5%; in assay [1] (setting [12]), 29.8%. The Potency result in [2], in assay [10], in assay [4], in assay [5], in [6] and in [7] was “inactive” in each case. For the same compound, the Potency entry in assay [8] and in assay [9] was “inactive” each time.

With `NC(CCCCCP(=O)(O)O)C(=O)O` (stereo unspecified), in assay [1], the activity change, negative = inhibition is 0.489% (inactive). Further, the results for the max response in [1] (setting [11]) and in assay [1] (setting [12]) were -0.44% and -0.15%, respectively. The Potency entry in assay [2], in assay [10], in assay [4], in [5], in [6] and in [7] was “inactive” each time. For the same compound, the Potency entry in assay [8] and in assay [9] was “inactive” in each case.

With `NNC(N)=O`, the activity change, negative = inhibition in assay [1] was 1.16% (inactive). The max response in [1] (setting [11]) was -7.78%; in assay [1] (setting [12]), -7.06%. Besides, the Potency entry in assay [2], in [3], in [4], in [5], in assay [6] and in assay [7] was “inactive” throughout. For the same compound, the Potency result in assay [8] and in assay [9] was “inactive” each time.

In the case of `CC12NC(Cc3ccccc31)c1ccccc12` (stereo unspecified), the activity change, negative = inhibition in assay [1] is -2.09% (inactive). In addition, the max response is 1.93% in assay [1] (setting [11]) and -0.147% in [1] (setting [12]). For the same compound, the Potency entry in assay [2], in assay [10], in assay [6] and in [7] was “inactive” in each case. Moreover, the values for the Potency in assay [5], in [8] and in assay [9] were 5.01 µM (active), 7.94 µM (active) and 4.47 µM (active), respectively.

Regarding `C[N+]1(C)CCC(OC(=O)C(c2ccccc2)c2ccccc2)CC1`, the activity change, negative = inhibition in assay [1] was -1.55% (inactive) and -0.573% (inactive). The max response was 3.78% and -17.3% in assay [1] (setting [11]); 1.6% and -18% in assay [1] (setting [12]). Further, the Potency result in assay [2] and in [10] was “inactive” each time. Moreover, the Potency in assay [4] is 8.91 µM (active); in assay [5] it was 12.6 µM (active); in assay [6], 3.16 µM (active); in [7], 7.08 µM (active); in assay [9], 3.98 µM (active).

Consider `CCCN(CCC)[C@@H]1CCc2cccc(O)c2C1`, for which the activity change, negative = inhibition in assay [1] is -3.59% (inactive) and 3.17% (inactive) and -3.25% (inactive). Further, the max response in assay [1] (setting [11]) was 0.992% and 13.8% and 35%; in assay [1] (setting [12]), -2.21% and 19.9% and 27.7%. Further, the Potency entry in assay [2] and in assay [10] was “inactive” each time. Besides, the Potency is 3.55 µM (active) in [4]; 3.16 µM (active) in [5]; 10 µM (active) in [6]; 10 µM (active) in [7]; 8.91 µM (active) in [8]; 2.51 µM (active) in [9].

On to `O=[N+]([O-])c1ccc2nc(N3CCNCC3)ccc2c1`, for which the activity change, negative = inhibition in [1] was 0.42% (inactive). The max response in assay [1] (setting [11]) worked out at 28.4%; in assay [1] (setting [12]), 27.7%. The Potency entry in assay [2] and in assay [10] was “inactive” throughout. For the same compound, the Potency in assay [4] is 8.91 µM (active); in assay [5], 12.6 µM (active); in assay [6] it was 10 µM (active); in assay [7], 12.6 µM (active); in assay [9], 7.94 µM (active).

For the compound `O=[N+]([O-])c1cc(O)c(O)c([N+](=O)[O-])c1`, in assay [1], the activity change, negative = inhibition is 9.72% (inactive) and 0.381% (inactive). Besides, the max response was 15.9% and 33.6% in assay [1] (setting [11]); 26.8% and 29.7% in assay [1] (setting [12]). The Potency entry in [2], in [10], in assay [4], in [5], in assay [6] and in [7] was “inactive” each time. Moreover, the Potency result in assay [8] and in assay [9] was “inactive” each time.
